Assay outcomes (PubChem)
Sampled rows, rich in hits. Any-hit rate of the full collection: about 12%.
ROMK mod = human ROMK K+ channel modulation, primary screen. P48048. Tet-inducible ROMK, thallium flux fluorescence; actives lie on both sides. B-score at 10 µM. 2% of 130,000 active. AID 1918;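 active = signal ratio slope over the read window, or its plate-corrected B-score, at least 3 SD from the plate mean, either direction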;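 also: B-score of the F/F0 ratio slope over 7 to 12 s after thallium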
Target sequence (P48048 whole entry, looked up): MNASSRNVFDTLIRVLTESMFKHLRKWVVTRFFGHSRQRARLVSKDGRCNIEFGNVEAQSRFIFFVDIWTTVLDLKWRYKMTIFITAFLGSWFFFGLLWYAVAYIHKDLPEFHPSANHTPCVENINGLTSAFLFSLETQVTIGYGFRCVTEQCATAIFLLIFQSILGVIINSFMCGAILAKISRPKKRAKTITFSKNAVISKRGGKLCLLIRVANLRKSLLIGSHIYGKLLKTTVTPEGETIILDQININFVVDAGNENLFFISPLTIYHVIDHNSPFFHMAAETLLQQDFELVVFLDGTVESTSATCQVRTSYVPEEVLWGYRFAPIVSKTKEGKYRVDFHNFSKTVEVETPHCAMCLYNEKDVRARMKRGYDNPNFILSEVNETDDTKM
Calpain2 inh = inhibitors of pig calpain II. purified calpain II, fluorogenic peptide substrate, 30 min. inhibition, % at 16 µM. 0.37% of 220,000 active. AID 1236;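 active = inhibition above about 50%, limit read from the data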
WT yeast gro inh = growth inhibition of WT yeast, mitochondrial fusion screen | mitochondrial fusion phenotypic screen, WT strain | inhibition, % at 10 µM | 2.1% of 190,000 active; in the data active = inhibition above about 58%; tested in S. cerevisiae
Cl transport mod = modulates chloride dependent transport by human KCC2 | Q9H2X9 | KCC2 cells, thallium flux FluoZin-2 fluorescence | B-score of Tl+ flux slope (higher = more flux/activation; lower = inhibition) at 10 µM | 2.2% of 190,000 active | AID 1456;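 active = thallium flux slope and its plate-corrected score both differing from the plate sample mean at a set confidence after two filtering rounds, in either direction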;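 also: slope of fluorescence scaled to starting intensity during 10 to 20 s after thallium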
Lmaj promast = Leishmania major promastigote growth inhibition | Leishmania major promastigotes, resazurin fluorescence viability | inhibition, % at 10 µM | 9% of 200,000 active; in the data active = inhibition above about 50%;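 also: promastigotes grown with compound for 44 hours at 28 °C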
Of the large screens only hits and unclear results are named; the others gave an inactive call.

CC(/C=N/NC(=O)c1cc(-c2ccc(Cl)cc2)nc2ccccc12)=C\c1ccco1	Lmaj promast 62
O=c1cc(CNc2ccc(Br)cc2)nc2sccn12	Lmaj promast 71 (no result: ROMK mod)
C=CCn1c(SC(C)C(=O)NCCC2=CCCCC2)nc2ccccc2c1=O (stereo not given)	none
Cc1ccccc1NC(=O)NCCc1nc2ccccc2[nH]1	none
COc1ccc(NS(=O)(=O)c2cc(C(=O)O)ccc2C)cc1	WT yeast gro inh 58.6 (no result: ROMK mod)
COc1cc2c(C(=O)N3CCOCC3)c(CSc3ccccc3)n(C)c2cc1Br	WT yeast gro inh 60
Cc1cccc(C(=O)N(Cc2nc3ccccc3c(=O)[nH]2)C2CCCCC2)c1	none
COc1cc(C(=O)N2CCN(C(=O)c3ccco3)CC2)c([N+](=O)[O-])cc1OC	none
O=C(O)C1=C[C@@H](c2csc3ccccc23)C[C@@H](OCc2ccc(CO)cc2)O1	Cl transport mod -3.1 (no result: ROMK mod)
C=C(C(=O)O)C(CCCCCC)C(=O)O (stereo not given)	none (no result: ROMK mod)
CCOc1c2ccc(C(=O)NCC34CC5CC(CC(C5)C3)C4)cc2nn1CC	Lmaj promast 86
COc1cccc(C(=O)N2c3ccccc3Sc3ccccc32)c1	Calpain2 inh 52.3 (no result: ROMK mod)
Cc1ccc(NC(=O)N2CCN(C/C=C/c3ccccc3)CC2)cc1	none
Fc1ccccc1N1CCN(c2nc(-c3cccs3)nc3ccccc23)CC1	none
CCC(=O)n1nc(-c2ccc(Cl)cc2)nc1NCc1ccccc1	none (no result: ROMK mod)
CC1=C/C(=N\OC(=O)/C=C/c2ccccc2)C(C)=CC1=O	Lmaj promast 100.0
O=C(Nc1ccc(-n2nncc2-c2ccco2)cc1)c1ccc(F)cc1	none (no result: ROMK mod)
C/C(=N\NC(=O)COc1ccccc1-c1ccccc1)c1ccccn1	WT yeast gro inh 72, Lmaj promast 100
CCOc1ccccc1/C=N/Nc1nc2c(N)ncnc2n1[C@H]1O[C@@H](CO)[C@H](O)[C@@H]1O	none (no result: ROMK mod, WT yeast gro inh, Lmaj promast)
Cn1c(SCc2ccccc2[N+](=O)[O-])nnc1-c1cccnc1	none
Cc1nccn1CCN(C)Cc1cn(Cc2ccccc2)nc1-c1ccc2c(c1)OCO2	none
C=CCc1ccc(OCCOCCNCCOC)c(OC)c1	Lmaj promast 99 (no result: ROMK mod)
COC(=O)C1=C(C)N=C2SC(C#N)=C(N)N2C1c1ccc(OC)cc1 (stereo not given)	none
O=c1[nH]c(-c2ccccc2O)nc2c1CCCC2	none
CC(C)(C)n1nnnc1C(c1cccnc1)N1CCN(c2cccc(C(F)(F)F)c2)CC1 (stereo not given)	Lmaj promast 95 (no result: ROMK mod)
COc1ccc(N=C2SC(CC(=O)Nc3ccccc3)C(=O)N2CCN2CCOCC2)cc1 (stereo not given)	Lmaj promast 55.7
Cc1nn(Cc2ccccc2)c(Cl)c1C(=O)NCc1ccco1	none
CCNc1ccc(N=Nc2c(C)n(C)n(-c3ccccc3)c2=O)cc1	none
Cc1ccc2c(c1)c1c(n2CC(O)CNC2CCCC2)CCCC1 (stereo not given)	none (no result: WT yeast gro inh, Lmaj promast)
N=C(N)c1ccc(O)cc1	none
O=C(O)c1cc(-c2ccc(Cl)s2)[nH]n1	none (no result: ROMK mod, WT yeast gro inh, Lmaj promast)
Cc1c(CN(C)C)c2c(n1Cc1ccccc1)C(=O)c1ccccc1-2	Lmaj promast 75 (no result: ROMK mod)
CN1CCN(C(=S)Nc2cc([N+](=O)[O-])ccc2Cl)CC1	Lmaj promast 66 (no result: ROMK mod)
Cc1ccc(-c2nc(SCC(=O)N(C)C3CCS(=O)(=O)C3)[nH]c2-c2ccc(C)cc2)cc1 (stereo not given)	Lmaj promast 94.2
Cc1ccc(CNC(=O)Cc2ccc(-c3ccccc3)cc2)cc1	none (no result: ROMK mod, WT yeast gro inh)
CS(=O)(=O)Nc1ccc(C2=NN(C(=O)c3ccco3)C(c3ccccc3)C2)cc1 (stereo not given)	Lmaj promast 68
Cc1cccc(NC(=O)CN2C(=O)S/C(=C\C(=O)Nc3ccc(Cl)cc3)C2=O)c1	Lmaj promast 54
COc1ccc(C(=O)Sc2ccc(C)cc2)cc1OC	none (no result: ROMK mod)
Cc1ccccc1NCc1ccc(O)c2ncccc12	Lmaj promast 100
CC1CC(C)CN(Cc2nc(N)nc(Nc3ccc4ccccc4c3)n2)C1 (stereo not given)	Lmaj promast 95 (no result: ROMK mod)
O=C(N/N=C\c1cc(Br)ccc1O)c1ccc(S(=O)(=O)N2CCCCC2)cc1	Lmaj promast 98
Cc1nc2cc(NC(=O)c3ccc(N4C(=O)CCC4=O)cc3)ccc2s1	none
Cc1[nH]c2ccc3ncccc3c2c1C	Lmaj promast 56
Cc1ccc2oc3c(c(=O)c2c1)C(c1cccs1)N(CCCN(C)C)C3=O (stereo not given)	none (no result: ROMK mod, Calpain2 inh, Cl transport mod, Lmaj promast)
O=C(O)CSc1ncnc2sc(-c3ccccc3)cc12	none
Nc1nc(CN2CCCCCC2)nc(Nc2ccccc2)n1	none (no result: ROMK mod)
COc1ccccc1N1CCN(C(=O)COc2cc(C)ccc2C)CC1	Lmaj promast 64
Cc1cc2cc(CCNC(=O)C(=O)c3c[nH]c4ccccc34)c(=O)[nH]c2cc1C	none
CC(=O)c1ccc(N2CCN(C(=O)C3(S(=O)(=O)c4ccc(Cl)cc4)CC3)CC2)cc1	none (no result: Cl transport mod)
COc1cccc(-c2nnc(SCC(=O)Nc3ccc(S(N)(=O)=O)cc3)n2C)c1	none (no result: ROMK mod)
CC(C)[C@H]1C=C(C(=O)O)O[C@@H](OCCCCO)C1	none (no result: ROMK mod, WT yeast gro inh, Lmaj promast)
COc1ccc(/C=N/n2c(N)nc3ccccc32)cc1OC	none (no result: ROMK mod)
Cc1ccc2c(c1)C1CN(C)CCC1N2C(=O)COc1ccccc1F (stereo not given)	none (no result: ROMK mod, WT yeast gro inh, Lmaj promast)
Cc1cc(C)c(S(=O)(=O)N2CCCOC2CNC(=O)C(=O)NCCc2c[nH]c3ccccc23)c(C)c1 (stereo not given)	Lmaj promast 93
CCCCC(=O)OCC(=O)c1[nH]c(C)c(C(C)=O)c1C	Calpain2 inh 89
O=C(c1ccccc1)N1CCN(C2c3cccc4cccc(c34)C2NS(=O)(=O)c2ccccc2)CC1 (stereo not given)	Lmaj promast 99 (no result: ROMK mod)
O=C(Nc1ccc(Cl)cc1)Nc1nnc(-c2ccncc2)s1	none (no result: ROMK mod)
COc1ccc(CNS(=O)(=O)c2ccccc2Br)cc1	none (no result: ROMK mod, WT yeast gro inh, Lmaj promast)
c1ccc2c(c1)c1ccccc1n2CN1CCOCC1	none (no result: ROMK mod)
CCOC(=O)N1CCc2c(sc(NC(=O)CN(CC)CC)c2C#N)C1	none (no result: WT yeast gro inh, Lmaj promast)
O=S(=O)(NC1c2cccc3cccc(c23)C1N1CCNCC1)c1ccccc1 (stereo not given)	none (no result: ROMK mod, Cl transport mod)
CCN1CCc2c(sc(NC(=O)Nc3ccc(Cl)c(Cl)c3)c2C(N)=O)C1	WT yeast gro inh 77 (no result: ROMK mod)
O=C(c1cccnc1)N1CCN(CCCc2ccccc2)CC1	Lmaj promast 79.9 (no result: ROMK mod)
O=C(c1ccc(N2CCCC2=O)cc1)N1CCCCCC1	Calpain2 inh 84 (no result: Cl transport mod)
O=C(CNC(=O)c1ccc(N2C(=O)c3ccccc3C2=O)cc1)OCC(=O)c1ccccc1	Lmaj promast 62
O=C1c2cccc3cccc(c23)C(=O)N1CCN1CCN(CC(O)COc2ccccc2)CC1 (stereo not given)	Lmaj promast 97.1 (no result: ROMK mod)
Cc1csc2ncnc(NC3CCN(Cc4ccccc4)CC3)c12	none (no result: ROMK mod, WT yeast gro inh, Lmaj promast)
CCOC(=O)CNC(=S)N(Cc1ccccc1)Cc1ccccc1F	none
COC(=O)c1ccccc1NC(=S)N(Cc1ccc2c(c1)OCO2)Cc1cc2cc(OC)ccc2[nH]c1=O	Lmaj promast 55.5 (no result: ROMK mod)
CC/C(=C(/CC)c1ccc(O)cc1)c1ccc(O)cc1	WT yeast gro inh 76.0
O=C(COc1ccc(Br)cc1Cl)NC(=O)NCc1ccccc1	Lmaj promast 54 (no result: ROMK mod)
CCOC(=O)N1CCN(C(=O)Nc2ccc(Cl)cc2Cl)CC1	none
CCOC(=O)C1CCC(CN(Cc2ccccc2)S(=O)(=O)c2ccc([N+](=O)[O-])cc2)CC1 (stereo not given)	WT yeast gro inh 71 (no result: ROMK mod)
